Compounds with a hit are over-represented: about 10% of the library has one in this group of screens.
GLS inhibitor – qHTS for Inhibitors of Glutaminase (GLS). Glutaminase kidney isoform, mitochondrial (Homo sapiens), O94925. GLS enzymatic activity, qHTS titration. Potency, µM (doses to about 45.5 µM), actives largely listed as inhibitors. actives 0.21% (n = 410,000). AID 624170, 2012
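Assay buffer: 45 mM KH2PO4 pH 8.2, 0.02% Tween-20. hKGA acts on L-glutamine (1 mM solution added); product glutamate is reported by an oxidase/peroxidase Amplex Red coupling, with fluorescence taken at baseline and 30 min.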
HP1b binding inh – HTS for Inhibitors of HP1-beta Chromodomain Interactions with Methylated Histone Tails; Chromobox protein homolog 1 (Homo sapiens), P83916; AlphaScreen HP1-beta / biotin-H3K9me3 peptide binding; Potency, µM (titrated, usually from 114 µM), actives largely listed as inhibitors; actives 0.56% (n = 390,000); note: nearly all actives have a fitted effect of over 70% in size
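Compound inhibition of the preformed complex between 50 nM HP1-beta and 50 nM biotinylated H3K9me3 peptide was read by AlphaScreen. Buffer was PBS pH 7.4 with 0.01% Tween-20. Incubations ran 30 min at room temperature, with 10 ug/mL donor/acceptor beads.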
JMJD2A Tudor – qHTS Assay for Inhibitors of JMJD2A-Tudor Domain | AID 504339, 2011 | Potency, µM (doses to about 114 µM), most hits filed as inhibitors | AlphaScreen JMJD2A-Tudor / H3K4me3 peptide binding | Lysine-specific demethylase 4A (Homo sapiens), O75164 | actives 4.4% (n = 390,000); note: nearly all actives have a fitted effect of over 50% in size
BAZ2B block – qHTS Assay for Inhibitors of BAZ2B; actives 4.4% (n = 360,000); Potency, µM (top dose mostly 114 µM), usual class: inhibitors; AlphaScreen BAZ2B-H3K14Ac peptide displacement; note: nearly all actives have a fitted effect of over 60% in size
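Complex of BAZ2B and biotin-H3K14Ac (50 nM apiece) forms over 30 min at RT, then faces library compounds up to 110 uM for another 30 min; AlphaScreen beads added, 20 min dark incubation, luminescence read.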
G9a inh – qHTS Assay for Inhibitors of Histone Lysine Methyltransferase G9a | actives 8.8% (n = 350,000) | Potency, µM (series often up to 102 µM), most hits filed as inhibitors | Histone-lysine N-methyltransferase EHMT2 (Homo sapiens), Q96KQ7 | G9a H3K9 monomethylation, AlphaScreen, 2 h; note: nearly all actives have a fitted effect of over 75% in size
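Compounds were preincubated with 20 nM G9a for 15 min, after which biotinylated H3K9 peptide (500 nM) and SAM (20 uM) started a 2 h room-temperature reaction. Monomethylated product was quantified by antibody-based AlphaScreen chemiluminescence.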
Each line names hits and unclear results; the compound was inactive in the other large screens; ! = not confirmed by another sample. Calls come from the whole dose curve; as a rule, active = well fitted curve in the direction sought with a large enough effect; inconclusive = small, poorly fitted or top-dose-only effect, or another doubt; inactive = no such curve, though single readings can be large; an effect the other way counts as inactive or inconclusive.

COc1ccc2[nH]c3nc(SC(C)C)nnc3c2c1	BAZ2B block inconclusive
O=C(O)c1ccccc1/C=N/N1CCN(C2c3ccccc3-c3ccccc32)CC1	G9a inh 40µM
CCN1CCSc2ccc(C(=O)NCc3ccc(OC(C)C)cc3)cc21	G9a inh 45µM!
Cc1cccc(C(=O)NNC(=O)c2ccc(F)cc2)c1	none
CCCNC(=S)Nc1ccc2nc(-c3ccccn3)c(-c3ccccn3)nc2c1	G9a inh 12.6µM
CC(=O)N1CCN(c2cc3c(cc2F)c(=O)c(C(=O)O)cn3C2CC2)CC1	G9a inh 50.1µM
O=C(CCc1nnc(CCCc2ccccc2)o1)NCCc1ccco1	none
COc1ccccc1C(=O)NCC(=O)OCC(=O)N(CC(C)C)c1c(N)n(Cc2ccccc2)c(=O)[nH]c1=O	G9a inh 56µM
Cn1ccnc1SC(=O)N1c2ccccc2Sc2ccccc21	JMJD2A Tudor 20µM, BAZ2B block inconclusive, G9a inh inconclusive
O=C(CCNC(=O)N1CC(=O)Nc2ccccc21)NCc1ccccc1	none (no result: HP1b binding inh, JMJD2A Tudor, BAZ2B block, G9a inh)
CCOC(=O)C1CCN(C(=O)c2sc3nc(C)nc(N4CCC(C)CC4)c3c2C)CC1	none
O=C(C[n+]1cccc(C(=O)Nc2ccccc2)c1)c1ccc(Cl)cc1	none (no result: HP1b binding inh, JMJD2A Tudor, BAZ2B block, G9a inh)
Cc1ccc(S(=O)(=O)Cc2cc(F)c([N+](=O)[O-])cc2[N+](=O)[O-])cc1	BAZ2B block 56µM, G9a inh 50µM
O=C(c1cccs1)c1coc2ccc(O)c(CN3CCOCC3)c12	none
O=C(c1noc2c1CCCC2)N1CCc2c([nH]c3ccccc23)C1c1ccccn1 (stereo not given)	HP1b binding inh inconclusive, JMJD2A Tudor inconclusive, BAZ2B block inconclusive, G9a inh 50µM
CC(=O)c1ccc(NC(=O)CNCC(c2ccccc2)N(C)C)cc1 (stereo not given)	JMJD2A Tudor 2.8µM, G9a inh 14µM
O=C(Nc1ccccn1)C(=O)Nc1ccccn1	none
CCN(CC)c1ccc(/C=N/N2CCN(Cc3cccc4ccccc34)CC2)c(O)c1	HP1b binding inh inconclusive, JMJD2A Tudor 7.08µM, BAZ2B block inconclusive
Cn1c(=O)c(C#N)c(-c2ccc(F)cc2)c2cc(C(=O)c3cc(Cl)cc(Cl)c3O)cnc21	HP1b binding inh inconclusive, JMJD2A Tudor 45µM, BAZ2B block 35µM, G9a inh inconclusive
Cc1cc(Nc2cccc([N+](=O)[O-])c2)c2cccc(C)c2n1	none (no result: G9a inh)
O=C(c1ccccc1)N1CCN(C(=O)c2ccc([N+](=O)[O-])cc2)CC1	none
Cn1cccc1/C=N/NC(=O)c1cccs1	none
COc1ccc(NC(=O)C2CCN(S(=O)(=O)c3ccc(N4CCCC4=O)cc3)CC2)cc1OC	none
Cc1nc(Oc2ccc(F)cc2Cl)c2oc3ccccc3c2n1	none
O=C(OCC(=O)N1CCC(Cc2ccccc2)CC1)c1cccnc1Cl	none (no result: BAZ2B block, G9a inh)
COc1cc(/C=C2\SC(=Nc3ccccc3)N(CCc3c[nH]c4ccccc34)C2=O)ccc1OC(C)C(=O)O (stereo not given)	HP1b binding inh inconclusive, JMJD2A Tudor 56.2µM, BAZ2B block 44.7µM, G9a inh 6.31µM
NS(=O)(=O)c1ccc(CNC(=S)Nc2ccc(Cl)c(Cl)c2)cc1	G9a inh 45µM
CN(C)CCN(C(=O)c1ccccc1Cl)c1nc2c(Cl)cccc2s1	HP1b binding inh inconclusive, JMJD2A Tudor 25µM, G9a inh 10µM
O=[N+]([O-])c1cccc(CN2CCN(c3ncccn3)CC2)c1	HP1b binding inh inconclusive, JMJD2A Tudor 2.2µM, BAZ2B block inconclusive, G9a inh 11µM
COc1cc(CNCc2cccs2)ccc1OCc1ccccc1	none
CCC(C)NC(=O)c1c(N)n(/N=C/c2ccccn2)c2nc3ccccc3nc12 (stereo not given)	G9a inh 50µM
CC(=O)Nc1cccc(N=NN2CCOCC2)c1	none (no result: G9a inh)
C#CCOCCOCCOCCNc1nc(N2CCN(C(=O)[C@H]([C@@H](C)CC)n3cc(CCCCN)nn3)CC2)nc(N2CCN(C(=O)[C@H](CCCCN)n3cc(CCC(=O)O)nn3)CC2)n1	none
Fc1ccc(CSc2nc3ncccc3[nH]2)cc1	G9a inh 50µM
c1ccc(-n2cnc3cc(NCc4cccs4)ccc32)cc1	JMJD2A Tudor 56µM, BAZ2B block 50µM
COc1cc(OC)c(OC)cc1/C=C1\CCC(C2CCCC2)C1=O (stereo not given)	JMJD2A Tudor inconclusive, BAZ2B block 25µM, G9a inh inconclusive
CCOC(=O)C(CC)Sc1ccc2nnc(CCNS(=O)(=O)c3ccccc3)n2n1 (stereo not given)	G9a inh inconclusive

High-throughput results: PubChem, National Center for Advancing Translational Sciences (NCATS)
